Hit rate of the full screen: of about 100,000 compounds, about 770 (0.77%) were called active. Cut-off read from the data, not from the text of the source: active = inhibition above about 50%; inactive = the rest. Shown is part of a subset that was picked to be rich in actives.
Target: Gag-Pol polyprotein (Human immunodeficiency virus type 1 group M subtype B (isolate HXB2)) (UniProt P04585)
Experiment: RNase H inhibition, HIV 1 Gag Pol polyprotein, FRET biochemical assay, screening (AID 372)
Conditions: HIV-1 RT RNase H, FRET RNA/DNA substrate fluorescence; at 10 µM; stronger effect = higher value

SMILES | inhibition
O=S(=O)(Nc1cccc(C(F)(F)F)c1)c1ccc(F)cc1 | 0% (inactive)
COc1ccc2nc(N/C(N)=N/S(=O)(=O)c3ccc(C)cc3)nc(C)c2c1 | 5% (inactive)
Clc1ccc(COc2ccc(/C=N/n3cnnc3)cc2)c(Cl)c1 | 3% (inactive)
O=S(=O)(Nc1cccc(Br)c1)c1ccc2ccccc2c1 | 50% (active)
O=C(Nc1ccc(S(=O)(=O)N2CCCCCC2)cc1)c1ccc(Cl)cc1Cl | 8% (inactive)
CC(NC(=O)/C(C#N)=C/c1ccc(N(C)C)c(Br)c1)c1ccccc1 (stereo unspecified) | 15% (inactive)
O=C(CSc1nc2ccccc2o1)c1ccc(-c2ccccc2)cc1 | 14% (inactive)
CCCC1=C(C(=O)OCC)C(c2ccc(Cl)cc2Cl)NC(=O)N1 (stereo unspecified) | 4% (inactive)
COc1ccccc1/C=N\N(C)c1nc(-c2ccccc2)cc(-c2ccccc2)n1 | 17% (inactive)
COc1ccc(/C=C/C(=O)c2c(-c3ccccc3)c3cc(Cl)ccc3[nH]c2=O)cc1OC | 11% (inactive)
COc1cc(NC(=S)NC(=O)c2cccc(F)c2)ccc1NC(=O)c1cc2ccccc2o1 | 58% (active)
Cc1cc(C)c2oc(-c3ccc(C)c(NC(=O)c4cccs4)c3)nc2c1 | 15% (inactive)
O=C(/C=C/c1ccco1)Nc1ccc(-c2nc3cc(Cl)ccc3o2)cc1 | 51% (active)
O=C(NC(=S)Nc1cc(-c2nc3ccccc3s2)ccc1Cl)c1ccc(Cl)cc1 | 33% (inactive)
Cc1cccc(N2C(=O)NC(=O)/C(=C\c3cccn3-c3ccccc3)C2=O)c1 | 22% (inactive)
Cc1ccc([N+](=O)[O-])cc1-c1ccc(/C=C2/C(=O)NC(=O)N(C)C2=O)o1 | 27% (inactive)

SMILES | inhibition
CCC(=S)/C=C1\Sc2ccc(OC)cc2N1CCCS(=O)(=O)O | 11% (inactive)
CCOc1cc(C=C2C(=O)NC(=O)NC2=O)ccc1OC(=O)c1cccc2ccccc12 | 56% (active)
Cc1cc(C)c2oc(-c3ccc(NC(=O)/C=C/c4cccc([N+](=O)[O-])c4)cc3)nc2c1 | 16% (inactive)
Cc1oc(C(C)(C)C)cc1C(=O)Nc1cccc(O)c1 | 1% (inactive)
Nc1ccc[n+](CC(=O)c2ccccc2)c1 | 2% (inactive)
NS(=O)(=O)c1ccc2c(c1)C1C=CCC1C(c1ccc([N+](=O)[O-])cc1)N2 (stereo unspecified) | 19% (inactive)
CC(c1ccccc1)c1nnc(NC(=O)Nc2ccc(Cl)cc2Cl)s1 (stereo unspecified) | 36% (inactive)
O=C(CSc1nc2ccc(N3C(=O)c4ccccc4C3=O)cc2s1)c1ccccc1 | 8% (inactive)
CCOC(=O)/C(C#N)=C1/C=C(c2ccccc2)N=C(c2ccccc2)N1 | 16% (inactive)
O=C(NC(=S)Nc1cccc(-c2nc3cc(Cl)cc(Cl)c3o2)c1)c1cccc(F)c1 | 58% (active)
Oc1ccc(-c2cc(-c3ccc(O)cc3)nc(-c3ccccc3)n2)cc1 | 31% (inactive)
CCOC(=O)C1=C(C)N=c2s/c(=C\c3ccc(-c4ccc(OC)cc4[N+](=O)[O-])o3)c(=O)n2C1c1ccc(SC)cc1 (stereo unspecified) | 52% (active)
O=C(Nc1ccc2oc(-c3cccc(Cl)c3)nc2c1)c1cccc(F)c1 | 50% (active)
Oc1ccc(Nc2nc(-c3ccc(Br)cc3)cs2)cc1 | 21% (inactive)
COc1ccc(C(=O)OCC(=O)c2ccc(Br)cc2)cc1OC | 16% (inactive)
